High-throughput results as filed in PubChem BioAssay.
Shown is part of a subset that was picked to be rich in hits.
Shiga inhibitor – blocks Shiga toxin action in Vero cells; Vero cells, Shiga toxin protein synthesis inhibition reporter; inhibition, % at 38.7 µM; 290,000 compounds, 9.2% hits; AID 2315; in the data active = inhibition mostly above about 28%, no sharp cut-off; inactive = mostly below about 43%; note: 0% is about no effect
TbPYK inhibitor – T. brucei pyruvate kinase inhibition | Q57TT1 | TbPYK enzyme, Kinase-Glo Plus ATP luminescence, 45 min | Potency, µM (doses to about 76.8 µM), inactives show at the top dose activity, negative = inhibition, hits mostly inhibitors | 410,000 compounds, 0.12% hits; note: potency is the fitted concentration of half-maximal effect; % is set by controls: 0 for no effect and ±100 for the full control effect; nearly all actives have a fitted effect of over 50% in size
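TbPYK + substrate in 50 mM TEA pH 7.2, 100 mM KCl, 10 mM MgCl2, 0.05% BSA, 0.01% Tween-20; cpd pinned; ADP 130 uM final; 45 min RT; Kinase-Glo Plus 10 min; luminescence endpoint.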
Sm TGR block – S. mansoni TGR enzyme inhibition; Q962Y6; purified TGR, DTNB reduction, TNB absorbance 405 nm; Potency, µM (titrated, usually from 114 µM), for inactives: at the highest dose activity change, negative = inhibition, hits mostly inhibitors; 360,000 compounds, 3% hits; AID 485364; note: potency is the fitted concentration of half-maximal effect; % is set by controls: 0 for no effect and ±100 for the full control effect; nearly all actives have a fitted effect of over 60% in size
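First, TGR (20 nM dispensed) and NADPH were mixed with compound. Second, a 15 min room-temperature incubation followed. Third, further NADPH and then DTNB were added to start the reaction. Finally, TNB absorbance was monitored kinetically.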
CHX counter – affects cycloheximide protein synthesis inhibition readout, counter-screen | cell reporter, cycloheximide protein synthesis inhibition counterscreen | max response, % | 300,000 compounds, 12% hits; in the data active = max response mostly above about 13%, no sharp cut-off; inactive = mostly below about 14%; note: read at 38.3 µM for the half of the compounds with a filed dose; 0% is about no effect
LmPK inh – LmPK (Leishmania mexicana) enzyme inhibition; AID 1721; Potency, µM (series often up to 57.5 µM), for the others: at the highest dose activity change, negative = inhibition, hits mostly inhibitors; Q27686; purified LmPK, Kinase-Glo ATP luminescence, 1 h; 290,000 compounds, 0.37% hits; note: potency is the fitted concentration of half-maximal effect; % is set by controls: 0 for no effect and ±100 for the full control effect
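ATP generated from ADP (0.1 mM) and PEP (0.5 mM) by 0.1 nM LmPK over 1 h at room temperature (pH 7.2 imidazole buffer) was detected by coupled luciferase luminescence. Values were normalized to uninhibited and no-enzyme wells.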
Giardia FBPA inh – inhibitors of Giardia lamblia fructose-1,6-bisphosphate aldolase | Potency, µM (series often up to 59.6 µM), for inactives: top-dose activity, negative = inhibition, actives largely listed as inhibitors | AID 2451 | purified Giardia FBPA | 290,000 compounds, 0.71% hits; note: potency is the fitted concentration of half-maximal effect; % is set by controls: 0 for no effect and ±100 for the full control effect; nearly all actives have a fitted effect of over 55% in size
Target sequence (A8B2U2 whole entry, looked up): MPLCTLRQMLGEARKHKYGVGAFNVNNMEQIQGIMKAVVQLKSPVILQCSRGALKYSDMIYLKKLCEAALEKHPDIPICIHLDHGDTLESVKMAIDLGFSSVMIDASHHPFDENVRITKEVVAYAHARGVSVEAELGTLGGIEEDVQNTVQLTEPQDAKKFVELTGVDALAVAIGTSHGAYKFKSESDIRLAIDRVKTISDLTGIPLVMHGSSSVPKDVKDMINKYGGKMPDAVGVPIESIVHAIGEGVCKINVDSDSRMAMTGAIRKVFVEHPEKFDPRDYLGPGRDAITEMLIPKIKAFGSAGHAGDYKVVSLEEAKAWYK
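Giardia FBPA (40 nM reagent) was preincubated 10 min at RT with compound (up to 57.5 uM final), then substrate plus GAPDH/TPI/NAD/arsenate coupling system with diaphorase/resazurin was added; resorufin fluorescence (525/598 nm) was read after 20 min.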
* marks the source's active call; other numbers are inactive results; u = inconclusive; x = not tested or not shown; + = active, no number; [ ] = remark or other dose. Unless noted, calls come from the whole dose curve; as a rule, active = well fitted curve in the direction sought with a large enough effect; inconclusive = small, poorly fitted or top-dose-only effect, or another doubt; inactive = no such curve, though single readings can be large; an effect the other way counts as inactive or inconclusive.

SMILES	Shiga inhibitor	TbPYK inhibitor	Sm TGR block	CHX counter	LmPK inh	Giardia FBPA inh
O=C1CC(N2CCOCC2)C(=O)N1c1cccc(Cl)c1 (stereo not given)	-6.2	-10.5%	u	0.5	1.7%	9.1%
COC(=O)c1ccsc1NC(=O)CCc1ccccc1	65.0*	5.0%	2.5%	48.3*	-16.3%	0.6%
Cc1ccc(C)c(OCc2cc(C(=O)NC3CCOC(C)(C)C3)no2)c1 (stereo not given)	84.9*	2.7%	-9.6%	55.6*	3.7%	-4.0%
O=C(Nc1cccc(Cl)c1)c1cnccn1	x	-4.0%	-3.0%	15.5*	7.9%	0.1%
COc1ccc(N2C(=O)CC(Nc3cccc([N+](=O)[O-])c3)C2=O)cc1 (stereo not given)	10.9	0.4%	u	9.5	-9.2%	0.4%
CCN(CC)c1ccc(-c2sc(Nc3ccccc3)n[n+]2-c2ccc(F)cc2)cc1	25.9*	-8.8%	-1.7%	18.2*	-9.9%	1.5%
O=C(c1cc(-c2ccccc2)on1)N1CCc2ccccc2C1	-6.0	0.0%	-12.2%	-0.6	0.1%	-0.7%
CCc1cc(C(=O)NC(C)C2CCCO2)cs1 (stereo not given)	61.7*	-4.4%	-19.8%	39.7*	-2.0%	x
Oc1ccc2ccccc2c1/C=N/c1nc2c(s1)CCCC2	5.1	-7.1%	u	13.6*	-3.0%	u
COc1ccc(OC)c(-c2nnc3n2N=C(c2c(OC)cccc2OC)CS3)c1	-5.0	x	x	0.7	x	3.2%
CC(=O)Nc1ccc(NC(=O)c2cccc(-c3cc4ccccc4oc3=O)c2)cc1	48.8	-8.4%	-1.6%	31.2*	-3.4%	4.2%
O=C(/C=C/c1ccc(Cl)cc1)NC1CC2CCC1C2 (stereo not given)	128.8*	0.9%	-0.7%	25.7*	0.7%	-22.8%
CCn1c(-c2ccccc2)c(C(=O)CCl)c2ccccc21	-1.6	-0.2%	17.8µM*	7.6	0.2%	7.7%
O=C(COc1ccccc1)Nc1nc2cc3c(cc2s1)OCO3	x	1.7%	x	x	x	x
C(=NNc1ccc2ccccc2n1)c1ccccn1	x	-16.3%	x	x	x	x
Cc1cc(N/C=C/C(=O)c2cccs2)ccc1F	96.6*	-7.8%	-6.0%	29.4*	u	-7.6%
O=C1C(Cc2ccccc2)S/C(=N/N=C/c2ccco2)N1c1ccccc1 (stereo not given)	-6.9	4.2%	u	6.2	5.2%	-2.9%
COc1cc(-c2nnn(Cc3ccccc3C)n2)cc(OC)c1OC	-2.0	-10.7%	-7.1%	-1.2	-3.1%	3.7%
O=C(Cc1ccccc1[N+](=O)[O-])OCN1C(=O)c2ccccc2C1=O	29.9	-11.0%	-3.5%	17.8*	-8.9%	x
O=C(Nc1ccccc1)c1cn(CCBr)cn1	x	-6.0%	x	x	x	x
COC(=O)C1=C(C)N(Cc2ccco2)C(=O)C1	-4.8	-5.1%	17.8µM*	-2.4	-7.9%	-25.7%
Cc1nn(C)c(C(=O)N/N=C/c2ccccn2)c1[N+](=O)[O-]	-32.6	0.3%	-5.8%	1.1	-13.6%	x
COc1ccc(C(=O)NC(=S)Nc2ccccc2F)cc1	67.4*	-12.6%	-19.0%	55.8*	5.7%	-15.9%
Cc1nn(-c2ccccc2)c(OC(=O)c2ccccc2F)c1S(=O)(=O)c1ccccc1	x	-4.8%	0.9%	x	x	x
COc1ccc(C(=O)Oc2cccnc2)cc1OC	17.9	-3.4%	0.0%	3.9	-9.6%	-22.8%
SMILES	Shiga inhibitor	TbPYK inhibitor	Sm TGR block	CHX counter	LmPK inh	Giardia FBPA inh
N#CCC(=O)Nc1ccc(C(=O)NCC(c2ccco2)N2CCCCC2)cc1 (stereo not given)	-4.5	-2.6%	-7.6%	-2.7	6.1%	-1.5%
Cc1nc(=S)c2ccccc2[nH]1	7.6	-14.2%	0.0%	14.0	4.0%	-12.5%
O=c1c(-c2ccc(Cl)cc2)cnc2n1CCS2	67.0*	-8.5%	4.1%	28.9*	-5.1%	0.4%
COc1cccc(OC)c1C(=O)Nc1ccc2c(c1)OCCO2	25.1	7.5%	1.6%	-3.4	1.1%	1.8%
Cc1ccoc1C(=O)NCCNc1ccc(Cl)cc1[N+](=O)[O-]	27.3	-9.6%	-4.9%	14.4*	5.2%	-0.4%
CCOC(=O)C1(Cc2ccc(OC)cc2)CCN(C(=O)c2cc(C)on2)CC1	17.9	0.0%	3.1%	17.5*	-0.1%	8.1%
O=C(c1cc(-c2ccc(Br)cc2)n[nH]1)N1CCN(S(=O)(=O)c2ccc(Br)s2)CC1	x	0.8%[15.4 µM]	-1.8%	x	x	x
O=C(CCl)Nc1c(C(=O)Nc2ccc3c(c2)OCCO3)oc2ccccc12	84.0*	-3.8%	u	69.3*	-4.9%	x
Cc1[nH]c2ccccc2c1-c1nc2ccccc2[nH]1	56.4*	4.2%	2.8%	48.0*	3.6%	-1.8%
CCc1ccc(CNC(=O)CSCc2cnn(-c3ccccc3)c2-n2cccc2)cc1	x	1.4%	-2.2%	x	x	x
O=c1cccccc1NCc1ccccc1	6.3	x	35.5µM*	26.1*	-8.4%	8.89µM*
Cc1ccc(OCC(=O)Nc2ccc3nc(SCCOc4ccccc4)sc3c2)cc1	x	1.2%	2.7%	x	x	x
Cc1nc(-c2coc3c(O)c(O)ccc3c2=O)cs1	x	x	x	x	x	14.1µM*
COc1ccccc1OCC(=O)NCc1ccco1	23.8	2.8%	-19.6%	8.2	-0.1%	8.0%
Cc1ccccc1CCNC(=O)c1cc2cc(S(=O)(=O)N3CCCCC3)ccc2n1C	x	2.2%	-7.5%	x	x	x
Cc1ccc(Nc2nc3ccccc3c3nnc(C)n23)c(C)c1	x	-0.4%[15.4 µM]	1.7%	x	x	x
COc1cc(NC(=O)CC2C(=O)N(c3cccc(C)c3)C(=O)N2Cc2ccco2)cc(OC)c1 (stereo not given)	x	1.9%	50.1µM*	x	x	x
Cc1ccc2nc(-c3ccc(N4C(=O)CC(N5CCN(CCO)CC5)C4=O)cc3)sc2c1 (stereo not given)	67.9*	0.8%	-23.2%	37.3*	-0.9%	0.1%
Cc1ccc2oc(=O)c3cc(C(=O)Nc4ccccc4C(N)=O)sc3c2c1	x	0.1%	-0.9%	x	x	x
Cc1cccc(C(=O)NC(=O)Nc2c(C)cc(C)nc2C)c1	58.3*	2.0%	-3.4%	21.4*	-9.1%	5.0%
Cc1ccc(CN2CCN(C3CCN(C(=O)c4ccc(C)cc4)CC3)C(=O)C2=O)cc1	x	2.3%	6.9%	x	x	x
O=C(Nc1ccc(F)cc1)c1ccc(CSc2ccccc2)o1	5.2	6.7%	-10.2%	20.9*	1.5%	-8.9%
COc1ccc(CCNC(=O)C2CC(c3c(Cl)cccc3Cl)=NO2)cc1 (stereo not given)	-3.6	-0.2%	u	8.7	0.4%	-0.7%
O=c1c2c(nc3cc(-c4ccc(F)cc4)[nH]n13)CCCC2	73.9*	1.0%	-0.8%	39.4*	-15.4%	-18.3%
Oc1c(C(Nc2cccc(C(F)(F)F)c2)c2ccncc2)ccc2cccnc12 (stereo not given)	-11.9	116.9%	35.5µM*	-3.0	1.5%	-16.0%
